From PubChem BioAssay (NCATS) come the findings set out here.

A number with no mark means an inactive call. Inconclusive results are not listed. Calls of active or inactive are those of the source. Unless noted, the call rests on the fitted dose curve; in most records, active means well fitted curve in the direction sought with a large enough effect; inconclusive means small, poorly fitted or top-dose-only effect, or another doubt; inactive means no such curve, though single readings can be large; an effect the other way counts as inactive or inconclusive.

Assay [1] concerns the target Lysosomal acid glucosylceramidase (Homo sapiens) (UniProt P04062). Nature of the assay: Glucocerebrosidase-p2 (AID 348; in the data active means potency below about 10 µM; further: potency means the concentration at half of the fitted maximal effect). The note with it: purified GBA, blue fluorogenic substrate, 40 min. A digest of the protocol: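 Compounds titrated from 0.6 nM upwards against 0.2 nM enzyme in pH 5.9 citric acid/KH2PO4, taurocholate, tween-20; blue fluorogenic substrate 80 uM, 40 min room temperature, stopped and read Ex 365/Em 440 for AC50.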

The nature of assay [2]: AP1 Signaling Pathway (AID 357; active means well fitted curve in either direction with a large enough effect, not every such curve was filed as active;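 further: ME-180 reporter cells stimulated with EGF at its EC50 level; on the % scale 0 is the no-effect control and ±100 the full control effect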). As to conditions: ME-180 AP-1-bla reporter, EGF-induced, beta-lactamase ratio, 5 h; at 7.69 µM (top of the series) unless noted. A digest of the protocol:
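Titration-series screen for positive or negative modulators of EC50 EGF-induced signaling in ME-180 cells carrying an AP-1-driven beta-lactamase reporter. After 5 hours at 37 degrees Celsius, CCF4 460nm/530nm emission ratio gave %Activity; AC50 values derived.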

Assay [3] can be described thus: NFAT Signaling Pathway (AID 444; active means well fitted curve in either direction with a large enough effect, not every such curve was filed as active;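 further: carbachol stimulus at about its EC50 of 1 µM final; on the % scale 0 is the no-effect control and ±100 the full control effect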). As to conditions: Jurkat NFAT-bla M1, carbachol, beta-lactamase ratio, 5 h; at 7.69 µM (top of the series) unless noted. The method in brief:
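Jurkat cells with NFAT-driven β-lactamase reporter and co-expressed M1 receptor, stimulated with carbachol (final 1 uM, ~EC50), compound titration, 5 h at 37 °C. CCF4 loaded 1 h at RT; 460/530 nm ratio gave %activity and AC50.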

The nature of assay [4]: Stat Signaling Pathway (AID 446; active means well fitted curve in either direction with a large enough effect, not every such curve was filed as active;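 further: ME-180 cervical cancer cells given 40 pM IL-6 alongside compound; SIE-controlled beta-lactamase reporter measured as 460/530 nm FRET emission ratio; on the % scale 0 is the no-effect control and ±100 the full control effect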). As to conditions: ME-180 SIE beta-lactamase reporter, IL-6 stimulated, 5 h; at 7.69 µM (top of the series) unless noted. The method in brief:
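IL-6/STAT signaling read in ME-180 cells via an SIE beta-lactamase reporter. Stimulus was 40 pM IL-6 (its AC50) for 5 hrs, so both activation and inhibition register.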

Assay [5] addresses Glucocorticoid receptor (Homo sapiens) (UniProt P04150). Nature of the assay: GR-GFP Redistribution (AID 450;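 active means compounds whose dose series gives a full or clear partial fitted curve of increased nuclear translocation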; further: potency means the concentration at half of the fitted maximal effect). The note with it: U2OS GR-GFP nuclear translocation, laser cytometry, 2 h.
For assay [6] the target is unchanged. The assay can be described thus: GR-EFC Redistribution (AID 451; calls by dose curve; further: potency means the concentration at half of the fitted maximal effect). The note with it: CHO-K1 GR-EFC translocation, beta-gal luminescence, 2 h. A digest of the protocol:
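CHO-K1 cells expressing nuclear EA and GR-ED fragments of b-gal; compounds titrated up to 46 uM final, 2 h at 37 C. GR nuclear translocation read as complemented b-gal luminescence after 1 h RT detection.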

In assay [7] the target is Mitogen-activated protein kinase 10 (Mus musculus) (UniProt Q61831). Nature of the assay: JNK3 AlphaScreen Assay (AID 530; active means well fitted curve in either direction with a large enough effect, not every such curve was filed as active;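 further: kinase came from lysate of stimulated human HepG2 cells; signal reports phosphorylation of biotinylated GST-cJun 1-79 at Ser73 with 10 µM ATP; on the % scale 0 is the no-effect control and ±100 the full control effect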). The note with it: JNK3 lysate, c-Jun phosphorylation; series mostly up to 57.1 µM. The method in brief:
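Pre-activated (IL-1β/TNFα) JNK3 in HepG2 lysates phosphorylates biotin-GST-cJun(1-79), 10 uM ATP; anti-phospho-cJun(Ser73) AlphaScreen read at room temperature, pH 7.6 Tris buffer. Compounds pre-incubated 15 min as titrations.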

Assay [8] deals with 3',5'-cyclic-AMP phosphodiesterase 4B (Homo sapiens) (UniProt Q07343). The assay can be described thus: qHTS Assay for Inhibitors of PDE-IV (AID 607; active means well fitted activation curve with a large enough effect in the main read-out, with a control signal flat, not every such curve was filed as active; further: % of control where 0% means no effect). The note with it: HEK293 ACTOne CNG channel cells, membrane potential fluorescence; series mostly up to 22.9 µM. A digest of the protocol:
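Live HEK293 cells with a modified cyclic nucleotide-gated (CNG) channel report intracellular cAMP via membrane-potential dye fluorescence (ex 535/em 590 nm). Endogenous PDE-IV was targeted. Compounds were tested at up to 22.9 uM final; RO 20-1724 100 uM served as control.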

Assay [9] concerns the target Dual specificity protein kinase CLK4 (Homo sapiens) (UniProt Q9HAZ1). The assay can be described thus: qHTS Assay for Inhibitors of CDC-like Kinase 4 (Kinase-Glo Assay) (AID 1770). Further: nearly all actives have a fitted effect of over 65% in size. Further: potency means the concentration at half of the fitted maximal effect. As to conditions: recombinant Clk4, Kinase-Glo ATP depletion luminescence; series mostly up to 66.7 µM. A digest of the protocol: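 Clk4 25 nM, RS peptide 100 uM, ATP 1 uM, pH 7.5 Tris, 10 mM MgCl2, 2.5 mM DTT; 4.5 h RT; ATP depletion read by Kinase-Glo luminescence.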
(In qHTS, concentration-response curves come from the screen itself.)

Assay [10] has the same target. The assay can be described thus: qHTS Assay for Inhibitors of CDC-like Kinase 4 (ADP-Glo Assay) (AID 1771). Further: nearly all actives have a fitted effect of over 70% in size. Further: potency means the concentration at half of the fitted maximal effect. As to conditions: recombinant CLK4, ADP-Glo luminescence; series mostly up to 80 µM. A digest of the protocol: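 25 nM Clk4 with 100 uM RS repeat peptide and 1 uM ATP (final) in buffer with 2 mM MgCl2, 0.5 mM EGTA, 2.5 mM DTT, 0.01% Triton X-100; 1 h at room temperature; ADP-Glo luminescence for ADP formed.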

Assay [11] has the same target. The assay can be described thus: qHTS Assay for Inhibitors of CDC-like Kinase 4 (ADP-FP Assay) (AID 1795). Further: nearly all actives have a fitted effect of over 60% in size. Further: potency means the concentration at half of the fitted maximal effect. As to conditions: Transcreener ADP fluorescence polarization; series mostly up to 50 µM. A digest of the protocol:
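Kinase activity was followed as ADP output, converted from fluorescence polarization with a calibration curve. Reactions ran one hour at low ATP (1 uM) with RS peptide substrate.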

For assay [12], the target named is Ubiquitin carboxyl-terminal hydrolase 1 (Homo sapiens) (UniProt O94782). Nature of the assay: Inhibitors of USP1/UAF1: Pilot qHTS (AID 504865).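 Further: rhodamine fluorescence freed from ubiquitin-rhodamine substrate followed over time; top concentration of the series differs between compounds; on the % scale 0 is the no-effect control and ±100 the full control effect; nearly all actives have a fitted effect of over 35% in size.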 The note with it: purified USP1/UAF1, Ub-rhodamine cleavage fluorescence; series mostly up to 54.9 µM. The method in brief: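 Enzyme-free wells gave the negative control, while test wells held 1nM USP1/UAF1 preincubated with compound for 15 min at room temperature. Ub-Rho at 150nM final started the reaction, and fluorescence at 480/540 nm was recorded kinetically.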

Assay [13] can be described thus: Primary qHTS for small molecule stabilizers of the endoplasmic reticulum resident proteome: Secreted ER Calcium Modulated Protein (SERCaMP) assay (AID 1508630). Further: on the % scale 0 is the no-effect control and ±100 the full control effect. The note with it: SH-SY5Y GLuc-SERCaMP (Gaussia luciferase released on ER calcium loss) secretion, thapsigargin, luminescence; series mostly up to 38.4 µM. A digest of the protocol:
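GLuc-SERCaMP-expressing SH-SY5Y cells, pretreated 16 h with compound, are challenged with thapsigargin to empty ER calcium stores; after 4 h, coelenterazine is added directly to the medium and luminescence is imaged.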

Assay [14] deals with Cytochrome P450 1A2 (Homo sapiens) (UniProt P05177). The assay can be described thus: p450-cyp1a2 (AID 410; calls by dose curve; further: potency means the concentration at half of the fitted maximal effect). As to conditions: recombinant CYP1A2, luciferin-ME demethylation, luminescence; series mostly up to 57 µM. A digest of the protocol:
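20nM CYP1A2 with 100uM Luciferin-ME (at Km) in 100mM KPO4; compound preincubated 10 min, NADPH regeneration added, 60 min at room temperature. Luciferin quantified by luminescence after detection reagent; normalized to 57 uM furafylline.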

Assay [15] has as its target Cytochrome P450 3A4 (Homo sapiens) (UniProt P08684). Nature of the assay: qHTS Assay for Activators of Cytochrome P450 3A4 (AID 885). Further: nearly all actives have a fitted effect of over 65% in size. As to conditions: recombinant CYP3A4, Luciferin-PPXE luminescence, 60 min; series mostly up to 57.1 µM. The method in brief:
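Quantitative HTS format: compounds preincubated with 20nM human CYP3A4 and Luciferin-PPXE substrate at KM, reaction started by NADPH regeneration, stopped after 60 min, luciferase luminescence read 20 min later.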

Assay [16] has the same target. Nature of the assay: qHTS Assay for Inhibitors and Substrates of Cytochrome P450 3A4 (AID 884). Further: potency means the concentration at half of the fitted maximal effect; nearly all actives have a fitted effect of over 50% in size. As to conditions: recombinant CYP3A4, Luciferin-PPXE luminescence; series mostly up to 57.1 µM. A digest of the protocol:
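20 nM human CYP3A4 with 25 uM Luciferin-PPXE (at KM) in 200 mM KPO4, preincubated 10 min with compound; NADPH regeneration started a 60 min RT reaction. Luciferin detected by luminescence, normalized to 57 uM ketoconazole as full inhibition.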

For assay [17], the target named is Cytochrome P450 2D6 (Homo sapiens) (UniProt P10635). Nature of the assay: qHTS Assay for Inhibitors and Substrates of Cytochrome P450 2D6 (AID 891). Further: potency means the concentration at half of the fitted maximal effect; nearly all actives have a fitted effect of over 60% in size. The note with it: recombinant CYP2D6, luciferin-ME EGE luminescence; series mostly up to 57.1 µM. A digest of the protocol: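 Human CYP2D6 (5 nM) with 30 uM Luciferin-ME EGE (at Km) in 100 mM KPO4, compound preincubated 10 min, then NADPH regeneration system for 60 min at room temperature. Luciferin read by luminescence; normalized to 1.43 uM quinidine.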

A short description of assay [18]: qHTS Assay for Identification of Small Molecule Agonists for Hypoxia Response Element Signaling Pathway (AID 914; active means well fitted activation curve with a large enough effect in the signal ratio, with a control signal flat, not every such curve was filed as active; the % refers to the signal ratio; further: % of control where 0% means no effect). The note with it: ME-180 (cervical carcinoma) HRE-bla reporter, beta-lactamase ratio, CoCl2, 17 h; activation: stronger effect = higher value. A digest of the protocol:
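In Opti-MEM containing 0.5% dialyzed FBS and 10 mM HEPES, ME-180 HRE-bla cells received a compound titration and EC50 CoCl2. They were incubated 17 hours, then CCF4-loaded 2.5 hours at room temperature before ratio reading.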

Sequence of Cytochrome P450 1A2 (Homo sapiens) (P05177 whole entry, looked up): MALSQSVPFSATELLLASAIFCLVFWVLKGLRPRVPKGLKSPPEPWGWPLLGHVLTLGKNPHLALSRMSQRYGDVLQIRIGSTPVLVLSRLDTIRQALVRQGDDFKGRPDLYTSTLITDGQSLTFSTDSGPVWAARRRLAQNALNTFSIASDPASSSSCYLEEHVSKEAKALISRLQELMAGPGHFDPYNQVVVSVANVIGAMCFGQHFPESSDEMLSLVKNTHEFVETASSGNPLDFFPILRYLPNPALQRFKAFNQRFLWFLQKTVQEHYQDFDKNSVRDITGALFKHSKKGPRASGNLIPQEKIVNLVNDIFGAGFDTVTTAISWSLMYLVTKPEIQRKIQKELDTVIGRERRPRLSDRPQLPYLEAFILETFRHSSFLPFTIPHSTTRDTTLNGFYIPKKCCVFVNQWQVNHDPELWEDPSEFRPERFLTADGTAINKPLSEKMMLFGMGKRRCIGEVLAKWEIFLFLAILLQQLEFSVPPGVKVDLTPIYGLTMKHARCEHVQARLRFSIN
Sequence of Glucocorticoid receptor (Homo sapiens) (P04150 whole entry, looked up): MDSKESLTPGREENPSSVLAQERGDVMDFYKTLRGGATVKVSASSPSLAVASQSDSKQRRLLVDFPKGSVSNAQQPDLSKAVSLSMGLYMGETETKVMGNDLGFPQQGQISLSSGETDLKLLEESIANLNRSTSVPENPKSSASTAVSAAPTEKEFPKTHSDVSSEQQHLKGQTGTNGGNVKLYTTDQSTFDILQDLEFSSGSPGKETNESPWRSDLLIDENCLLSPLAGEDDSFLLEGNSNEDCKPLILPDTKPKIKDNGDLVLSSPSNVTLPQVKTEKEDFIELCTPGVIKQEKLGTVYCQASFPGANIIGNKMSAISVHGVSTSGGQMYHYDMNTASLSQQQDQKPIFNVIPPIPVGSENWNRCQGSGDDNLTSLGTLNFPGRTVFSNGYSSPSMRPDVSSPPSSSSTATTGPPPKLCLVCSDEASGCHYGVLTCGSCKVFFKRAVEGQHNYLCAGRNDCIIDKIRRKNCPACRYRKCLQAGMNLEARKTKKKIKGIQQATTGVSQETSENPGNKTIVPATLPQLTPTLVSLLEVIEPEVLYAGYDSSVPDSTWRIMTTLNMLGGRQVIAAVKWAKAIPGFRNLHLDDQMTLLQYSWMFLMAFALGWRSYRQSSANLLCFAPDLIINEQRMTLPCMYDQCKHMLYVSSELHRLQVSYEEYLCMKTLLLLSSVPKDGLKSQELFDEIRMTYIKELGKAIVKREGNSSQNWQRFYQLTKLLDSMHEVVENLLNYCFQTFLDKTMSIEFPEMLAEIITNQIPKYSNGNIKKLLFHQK
Sequence of Ubiquitin carboxyl-terminal hydrolase 1 (Homo sapiens) (O94782 whole entry, looked up): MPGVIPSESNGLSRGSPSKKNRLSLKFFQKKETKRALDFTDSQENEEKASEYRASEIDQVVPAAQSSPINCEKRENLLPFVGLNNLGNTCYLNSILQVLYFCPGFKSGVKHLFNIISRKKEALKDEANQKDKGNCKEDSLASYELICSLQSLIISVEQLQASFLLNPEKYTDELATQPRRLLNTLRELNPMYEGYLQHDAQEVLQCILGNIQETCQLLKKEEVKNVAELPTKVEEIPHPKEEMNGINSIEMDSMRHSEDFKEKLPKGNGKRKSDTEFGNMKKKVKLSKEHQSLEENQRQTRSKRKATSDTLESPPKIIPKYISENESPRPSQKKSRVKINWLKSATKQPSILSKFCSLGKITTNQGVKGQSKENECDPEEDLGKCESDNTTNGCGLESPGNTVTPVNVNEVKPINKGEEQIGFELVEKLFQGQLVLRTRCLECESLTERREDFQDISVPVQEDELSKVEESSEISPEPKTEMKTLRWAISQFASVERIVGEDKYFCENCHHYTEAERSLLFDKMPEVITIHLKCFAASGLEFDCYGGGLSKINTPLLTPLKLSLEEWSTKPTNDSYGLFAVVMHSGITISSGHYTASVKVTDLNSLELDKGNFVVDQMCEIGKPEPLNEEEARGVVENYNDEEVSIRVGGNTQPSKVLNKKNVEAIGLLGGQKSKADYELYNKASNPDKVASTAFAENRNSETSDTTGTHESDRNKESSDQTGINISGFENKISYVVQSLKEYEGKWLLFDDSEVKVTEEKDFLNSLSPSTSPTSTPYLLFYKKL
Sequence of Dual specificity protein kinase CLK4 (Homo sapiens) (Q9HAZ1 whole entry, looked up): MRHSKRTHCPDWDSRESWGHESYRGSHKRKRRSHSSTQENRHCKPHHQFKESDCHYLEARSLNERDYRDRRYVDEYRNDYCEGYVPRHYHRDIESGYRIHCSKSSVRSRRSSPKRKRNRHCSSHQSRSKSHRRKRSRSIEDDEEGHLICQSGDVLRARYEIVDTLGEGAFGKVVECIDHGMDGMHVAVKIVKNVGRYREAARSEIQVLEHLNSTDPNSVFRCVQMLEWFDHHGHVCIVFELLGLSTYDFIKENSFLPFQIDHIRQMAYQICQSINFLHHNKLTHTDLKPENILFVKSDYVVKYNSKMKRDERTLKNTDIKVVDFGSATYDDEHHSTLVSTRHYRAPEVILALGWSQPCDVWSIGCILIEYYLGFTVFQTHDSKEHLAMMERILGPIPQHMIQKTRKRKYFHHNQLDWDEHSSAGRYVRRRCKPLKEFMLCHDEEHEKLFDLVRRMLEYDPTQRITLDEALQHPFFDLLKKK
Sequence of Lysosomal acid glucosylceramidase (Homo sapiens) (P04062 whole entry, looked up): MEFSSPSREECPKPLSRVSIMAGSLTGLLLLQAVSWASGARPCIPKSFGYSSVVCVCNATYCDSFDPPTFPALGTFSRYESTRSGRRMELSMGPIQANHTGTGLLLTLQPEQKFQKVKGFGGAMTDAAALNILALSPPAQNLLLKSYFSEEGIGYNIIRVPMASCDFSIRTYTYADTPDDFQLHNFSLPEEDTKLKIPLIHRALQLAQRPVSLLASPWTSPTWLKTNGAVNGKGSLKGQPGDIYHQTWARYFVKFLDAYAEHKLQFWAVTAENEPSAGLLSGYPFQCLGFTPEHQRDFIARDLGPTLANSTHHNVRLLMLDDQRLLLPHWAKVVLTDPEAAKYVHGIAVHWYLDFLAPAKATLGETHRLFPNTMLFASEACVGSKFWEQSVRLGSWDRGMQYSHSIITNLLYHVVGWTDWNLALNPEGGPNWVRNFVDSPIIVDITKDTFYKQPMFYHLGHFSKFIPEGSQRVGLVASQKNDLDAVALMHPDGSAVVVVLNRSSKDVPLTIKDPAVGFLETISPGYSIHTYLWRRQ
Sequence of 3',5'-cyclic-AMP phosphodiesterase 4B (Homo sapiens) (Q07343 whole entry, looked up): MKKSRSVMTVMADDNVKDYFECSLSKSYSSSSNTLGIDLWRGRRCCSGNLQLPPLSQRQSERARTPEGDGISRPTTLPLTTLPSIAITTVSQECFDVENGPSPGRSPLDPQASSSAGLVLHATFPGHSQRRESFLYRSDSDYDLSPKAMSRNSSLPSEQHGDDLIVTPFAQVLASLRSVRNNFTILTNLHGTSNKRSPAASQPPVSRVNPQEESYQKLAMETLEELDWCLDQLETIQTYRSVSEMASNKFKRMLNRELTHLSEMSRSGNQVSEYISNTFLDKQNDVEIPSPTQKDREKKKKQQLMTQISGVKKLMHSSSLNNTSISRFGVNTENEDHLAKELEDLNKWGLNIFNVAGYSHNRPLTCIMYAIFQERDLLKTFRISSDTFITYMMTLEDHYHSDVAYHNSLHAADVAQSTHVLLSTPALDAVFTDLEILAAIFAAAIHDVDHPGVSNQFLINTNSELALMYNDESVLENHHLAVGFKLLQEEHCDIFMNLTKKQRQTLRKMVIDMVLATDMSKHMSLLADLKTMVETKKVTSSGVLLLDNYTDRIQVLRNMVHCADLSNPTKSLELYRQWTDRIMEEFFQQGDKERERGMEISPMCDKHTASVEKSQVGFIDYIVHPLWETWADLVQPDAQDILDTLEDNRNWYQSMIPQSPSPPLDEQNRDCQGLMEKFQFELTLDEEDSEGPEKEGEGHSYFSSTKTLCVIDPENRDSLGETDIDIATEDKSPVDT
Sequence of Cytochrome P450 3A4 (Homo sapiens) (P08684 whole entry, looked up): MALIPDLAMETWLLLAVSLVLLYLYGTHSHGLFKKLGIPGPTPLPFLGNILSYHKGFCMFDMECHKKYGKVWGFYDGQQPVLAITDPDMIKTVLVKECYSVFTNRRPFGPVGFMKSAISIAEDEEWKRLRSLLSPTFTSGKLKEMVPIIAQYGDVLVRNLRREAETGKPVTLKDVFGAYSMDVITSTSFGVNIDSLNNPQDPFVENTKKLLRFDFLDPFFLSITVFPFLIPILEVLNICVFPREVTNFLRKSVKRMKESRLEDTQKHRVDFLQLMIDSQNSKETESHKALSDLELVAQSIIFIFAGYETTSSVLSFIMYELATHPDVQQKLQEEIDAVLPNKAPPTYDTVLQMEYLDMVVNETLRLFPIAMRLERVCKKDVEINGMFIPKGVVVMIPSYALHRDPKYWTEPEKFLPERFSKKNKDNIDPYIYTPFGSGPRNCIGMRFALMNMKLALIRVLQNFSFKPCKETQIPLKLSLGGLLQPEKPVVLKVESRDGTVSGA
Sequence of Cytochrome P450 2D6 (Homo sapiens) (P10635 whole entry, looked up): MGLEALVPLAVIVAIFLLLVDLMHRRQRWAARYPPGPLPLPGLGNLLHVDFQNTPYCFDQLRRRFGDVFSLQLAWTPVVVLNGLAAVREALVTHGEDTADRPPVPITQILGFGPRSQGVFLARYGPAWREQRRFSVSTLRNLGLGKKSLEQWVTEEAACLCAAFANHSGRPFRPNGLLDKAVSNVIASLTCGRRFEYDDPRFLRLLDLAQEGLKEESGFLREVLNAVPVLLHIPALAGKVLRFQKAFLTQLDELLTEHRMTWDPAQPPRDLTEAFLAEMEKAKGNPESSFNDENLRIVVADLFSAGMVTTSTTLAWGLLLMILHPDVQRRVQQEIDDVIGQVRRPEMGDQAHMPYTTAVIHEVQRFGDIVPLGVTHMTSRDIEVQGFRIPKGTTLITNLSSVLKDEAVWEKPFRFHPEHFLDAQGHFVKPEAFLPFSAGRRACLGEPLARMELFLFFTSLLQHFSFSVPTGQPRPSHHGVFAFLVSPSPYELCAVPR

Turning to `Clc1ccccc1-c1cc(NCCN2CCOCC2)ncn1`, the values for the Potency in assay [1], in assay [5] and in assay [6] were more than 11.4 µM, more than 46 µM and more than 46 µM, respectively. The figures for the activity change, negative = inhibition in assay [2] and in [3] were 1.17% and -9.62%, respectively. For the same compound, in [4], the activity, negative = inhibition was 2.93%. Moreover, the Potency entry in assay [7], in assay [8], in assay [9], in [10], in [11] and in assay [12] was “inactive” throughout. Moreover, in assay [13], the result was inactive.

As for `COCCn1c(=O)c(-c2ccc(OC)cc2)nc2cnc(N3CCOCC3)nc21`, the Potency in [1] is more than 11.4 µM; in [5], more than 9.22 µM; in [6] it was more than 46 µM. For the same compound, the activity change, negative = inhibition in assay [2] is -13.6%; in assay [3] it was 8.4%. In [4], the activity, negative = inhibition was 25.9%. In addition, the Potency result in assay [7], in [8], in assay [9], in assay [10], in assay [11] and in [12] was “inactive” throughout. Also, the outcome in assay [13] was inactive.

In the case of `CN(Cc1ccco1)c1ccnc(-c2cccc(C#N)c2)n1`, the Potency is more than 11.4 µM in [1]; 0.398 µM (active) in assay [14]; more than 46 µM in assay [5]; more than 46 µM in [6]; 14.1 µM (active) in assay [9]; 15.8 µM (active) in [10]. The Potency in [11] was 14.1 µM (active). The activity change, negative = inhibition in assay [2] was -18.2%. Besides, the activity, negative = inhibition in assay [4] was 2.59%. Further, the Potency result in [7], in assay [8], in [15] and in [12] was “inactive” each time. The outcome in assay [13] was inactive.

On to `Cc1noc(C)c1-c1cncnc1-n1ccnc1`, for which the Potency was more than 11.4 µM in [1], more than 46 µM in assay [5] and more than 46 µM in [6]. The activity change, negative = inhibition in [2] was 0.604%; in [3], -5.32%. For the same compound, the activity, negative = inhibition in assay [4] is 12.7%. Moreover, the Potency result in [7], in assay [8], in assay [9], in assay [10], in assay [11] and in assay [12] was “inactive” in each case. For the same compound, the outcome in [13] was inactive.

As to `Cc1noc(C)c1-c1ccc2ncnc(N3CCOCC3)c2c1`, the Potency in assay [1] was more than 11.4 µM; in [14], 12.6 µM (active); in assay [5], more than 46 µM; in assay [6], more than 46 µM; in [9] it was 12.6 µM (active); in assay [10], 7.94 µM (active). In addition, the Potency in assay [11] was 8.91 µM (active). The activity change, negative = inhibition in assay [2] is 11%. Also, the activity, negative = inhibition in assay [4] is -8.22%. For the same compound, the Potency entry in assay [7], in [8], in [15] and in assay [12] was “inactive” each time. The result in [13] was inactive.

Regarding `Cc1cccc(CNc2ncncc2-c2ccccc2Cl)c1`, the Potency in [1] was more than 11.4 µM; in assay [14] it was 3.16 µM (active); in assay [5] it was more than 46 µM; in assay [6], more than 46 µM; in assay [16] it was 0.199 µM (active); in [17] it was 2 µM (active). In addition, in assay [2], the activity change, negative = inhibition was -12.3%. Further, the activity, negative = inhibition in [4] is -14.1%. Also, the Potency entry in assay [7], in assay [15], in assay [9], in assay [10], in [11] and in [12] was “inactive” in each case. In addition, the activation in [18] is -10.3%. Further, the result in assay [13] was inactive.
